Test results as given in PubChem BioAssay (Tox21).
Activity calls are given as the source filed them. Calls come from the whole dose curve.

Target: Thyrotropin-releasing hormone receptor (Homo sapiens) (UniProt P34981)
Test: qHTS assay to identify small molecule agonists of the thyrotropin-releasing hormone receptor (TRHR) signaling pathway (AID 1346891);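 note: HEK293 cells expressing TRHR with calcium dye readout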
Conditions: TRHR-HEK293 calcium fluorescence, agonist mode; series mostly up to 57.6 µM
Procedure, shortened: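 HEK293/TRHR cells, 1500 per well, 18 h 37 °C; Ca dye 2 h 37 °C; pin-tool compound addition (agonist mode); kinetic fluorescence 3 min, 1 s reads; 15 concentrations, triplicate.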

Thyrotropin-releasing hormone receptor (Homo sapiens), sequence (P34981 whole entry, looked up): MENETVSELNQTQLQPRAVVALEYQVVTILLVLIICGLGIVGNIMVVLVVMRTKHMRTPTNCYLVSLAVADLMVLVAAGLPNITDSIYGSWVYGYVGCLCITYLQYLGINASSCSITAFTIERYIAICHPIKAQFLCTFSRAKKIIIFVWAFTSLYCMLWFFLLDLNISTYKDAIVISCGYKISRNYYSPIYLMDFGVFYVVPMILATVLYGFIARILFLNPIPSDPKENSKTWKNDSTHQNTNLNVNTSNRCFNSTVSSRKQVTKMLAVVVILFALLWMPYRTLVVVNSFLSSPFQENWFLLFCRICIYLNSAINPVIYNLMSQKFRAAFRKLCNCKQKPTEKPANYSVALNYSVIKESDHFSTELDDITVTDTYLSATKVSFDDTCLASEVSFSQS

SMILES | outcome
COc1ccc(C(O)(c2cncnc2)C2CC2)cc1 (centres undefined) | inactive
CCCC[N+]1(C)[C@@H]2CC(OC(=O)[C@H](CO)c3ccccc3)C[C@H]1[C@@H]1O[C@@H]12 (some centres undefined) | inactive
O=C(N/N=C/c1ccc([N+](=O)[O-])o1)c1cc([N+](=O)[O-])cc([N+](=O)[O-])c1O | inactive
CC(C)OC(=O)Cc1ccccc1 | inactive
C=CCSSCC=C | inactive
CCCC1CCCCN1 (centres undefined) | inactive
CN1CC[C@]23c4c5ccc(O)c4O[C@H]2[C@@H](O)CC[C@H]3[C@H]1C5 | inactive
C[C@@H]1C[C@@H]([C@H](O)CC2CC(=O)NC(=O)C2)C(=O)[C@@H](C)C1 | inactive
C=CCN1C[C@H](C)N([C@H](c2ccc(C(=O)N(CC)CC)cc2)c2cccc(OC)c2)C[C@H]1C | inactive
CNC(=O)Oc1cccc(N=CN(C)C)c1 | inactive
O=C(NCNC(=O)NC1C(=O)NC(=O)N1CO)NC1C(=O)NC(=O)N1CO (centres undefined) | inactive
COCc1cnc(C2=NC(C)(C(C)C)C(=O)N2)c(C(=O)O)c1 (centres undefined) | inactive
C=CCOCC1CO1 (centres undefined) | inactive
CCC1(C2=NCCN2)Cc2ccccc2O1 (centres undefined) | inactive
Cc1cccc(C)c1NC1=NCCCS1 | inactive
CN1C[C@H](C(=O)N[C@]2(C)O[C@@]3(O)[C@@H]4CCCN4C(=O)[C@H](Cc4ccccc4)N3C2=O)C=C2c3cccc4[nH]cc(c34)C[C@H]21 | inactive
NC(=O)CF | inactive
C[C@H]1[C@@H]2Cc3ccc(O)cc3[C@@]1(C)CCN2C | inactive
CCOC(C(=O)OCCN(C)C)(c1ccccc1)c1ccccc1 | inactive
Oc1cccc(Cl)c1 | inactive
Nc1ccc2c(c1)Cc1ccccc1-2 | inactive
CCOc1cccc(C2(N3CCN(c4ccccc4)CC3)CCC(C)CC2)c1 (centres undefined) | inactive
O=C(NC(=O)c1cc(F)c(F)cc1Cl)Nc1cc(F)ccc1N1CCC(C(=O)O)CC1 | inactive
CN1CC[C@]23c4c5ccc(O)c4O[C@H]2[C@@H](O)C=C[C@H]3[C@H]1C5 | inactive
O=C(O)C(Cl)(Cl)Br | inactive
N#CC(C#N)=Cc1ccc(O)c(O)c1 | inactive
O=C(Cc1ccccc1)c1ccccc1 | inactive
O=C1CC[C@@]2(O)[C@H]3Cc4ccc(O)c5c4[C@@]2(CCN3CC2CC2)[C@H]1O5 | inactive
CCCCNC(=O)OCC#CI | inactive
